Screening results deposited in PubChem BioAssay by National Center for Advancing Translational Sciences (NCATS).
Only some compounds are listed: those with a hit (about 15% of all), similar ones and a draw of the others.
ALOX12 inh = Primary qHTS assay for inhibitors of human arachidonate 12S-lipoxygenase (ALOX12): Round 2; purified 12hLO, xylenol orange hydroperoxide absorbance; Potency, µM (doses to about 108 µM), without a hit: at the top dose activity change, negative = inhibition, most hits filed as inhibitors; actives 1.1% (n = 580,000)
Target sequence (P18054 whole entry, looked up): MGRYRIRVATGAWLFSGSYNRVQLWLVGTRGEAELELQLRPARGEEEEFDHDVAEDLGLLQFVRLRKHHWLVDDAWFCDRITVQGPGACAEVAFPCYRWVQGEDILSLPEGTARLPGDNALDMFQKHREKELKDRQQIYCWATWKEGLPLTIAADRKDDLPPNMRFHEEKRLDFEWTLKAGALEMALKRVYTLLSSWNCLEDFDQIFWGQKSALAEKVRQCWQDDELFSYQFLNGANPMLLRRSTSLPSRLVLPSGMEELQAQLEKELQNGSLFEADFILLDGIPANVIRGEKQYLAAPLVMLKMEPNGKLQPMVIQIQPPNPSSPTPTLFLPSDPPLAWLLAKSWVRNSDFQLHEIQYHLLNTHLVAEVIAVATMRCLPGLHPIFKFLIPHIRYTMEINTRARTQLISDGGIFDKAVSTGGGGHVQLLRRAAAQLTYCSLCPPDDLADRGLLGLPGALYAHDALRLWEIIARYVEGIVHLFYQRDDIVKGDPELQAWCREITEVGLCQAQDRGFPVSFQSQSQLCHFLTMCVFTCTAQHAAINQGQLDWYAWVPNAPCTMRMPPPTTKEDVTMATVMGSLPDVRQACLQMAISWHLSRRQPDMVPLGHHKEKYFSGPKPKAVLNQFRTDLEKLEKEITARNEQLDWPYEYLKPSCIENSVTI
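Purified human 12hLO (150 nM final) in 25 mM Hepes, 0.01% Triton X-100, pH 7.0 was preincubated 15 min at room temperature with compound. Then 40 uM arachidonic acid was added, 30 min. Hydroperoxide was read by Fe-XO absorbance ratio 573/405 nm.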
TDP1 cell noCPT = qHTS for Inhibitors of human tyrosyl-DNA phosphodiesterase 1 (TDP1): qHTS in cells in absence of CPT. DT40 Tdp1-/- hTDP1 cells, no CPT, ATP luminescence, 48 h. Potency, µM (titrated, usually from 46.2 µM), for inactives: at the highest dose activity change, negative = growth inhibition, hits mostly inhibitors. actives 15% (n = 420,000). AID 686978, 2013; note: nearly all actives have a fitted effect of over 55% in size
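Readout: luminescence from CellTiter-Glo after 30 min in the dark at RT. Cells: DT40 Tdp1-/- with stable hTDP1, 400/well. Exposure: compounds alone, ≥48 hr, 37 °C.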
ELG1 DNA repair = qHTS screen for small molecules that inhibit ELG1-dependent DNA repair in human embryonic kidney (HEK293T) cells expressing luciferase-tagged ELG1 | actives 2.3% (n = 330,000) | HEK293T ELG1-luciferase reporter, luminescence, 16 h; DNA damage induced by 5-fluorouridine | Potency, µM (top dose mostly 46.1 µM), inactives show at the highest dose activity change, negative = inhibition, usual class: inhibitors; note: nearly all actives have a fitted effect of over 55% in size
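Step one: seed 2,000 cells per well. Step two: pin-transfer compound or DMSO alongside 5-fluorouridine. Step three: incubate 16 hr, 37 °C, 5% CO2. Step four: add ONE-Glo, wait 30 min, read luminescence.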
Gal4-VP16 FLuc = VP16 counterscreen qHTS for inhibitors of ROR gamma transcriptional activity; Drosophila S2 Gal4-VP16 UAS-luciferase, luminescence, 20 h; Potency, µM (titrated, usually from 53.6 µM), for the others: at the highest dose activity, negative = inhibition, hits mostly inhibitors; actives 3.5% (n = 310,000); AID 2546, 2010;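 note: Gal4-VP16 expression switched on by copper sulfate through the metallothionein promoter; nearly all actives have a fitted effect of over 50% in size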
RORg inh = qHTS for inhibitors of ROR gamma transcriptional activity | actives 5.4% (n = 310,000) | Drosophila S2 Gal4-RORgamma UAS-luciferase reporter, 20 h | Potency, µM (top dose mostly 53.6 µM), for the others: at the top dose activity change, negative = inhibition, most hits filed as inhibitors | Nuclear receptor ROR-gamma (Mus musculus), P51450; note: nearly all actives have a fitted effect of over 60% in size
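In this cell-based reporter format, copper sulfate (700 uM final) drives Gal4–ROR gamma fusion expression from a metallothionein promoter in Drosophila Schneider cells; compounds preincubated 1 hr, reporter read after 20 hr at ambient temperature.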
TDP1 cell CPT = qHTS for Inhibitors of human tyrosyl-DNA phosphodiesterase 1 (TDP1): qHTS in cells in presence of CPT | AID 686979, 2013 | chicken DT40 Tdp1-/-;hTDP1 cells + 20 nM CPT, ATP luminescence, 48 h | actives 12% (n = 420,000) | Potency, µM (titrated, usually from 46.2 µM), for the others: at the highest dose activity change, negative = growth inhibition, actives largely listed as inhibitors; note: nearly all actives have a fitted effect of over 55% in size
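Chicken DT40 Tdp1-/- cells complemented with human TDP1, 400 cells/well, exposed to compounds plus 20 nM camptothecin for at least 48 h at 37 C; viability read as ATP content by CellTiter-Glo luminescence.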
* = called active by the depositor; ? = inconclusive; nt = no result given; [ ] = another dose, or the depositor's remark. Calls come from the whole dose curve; as a rule, active = well fitted curve in the direction sought with a large enough effect; inconclusive = small, poorly fitted or top-dose-only effect, or another doubt; inactive = no such curve, though single readings can be large; an effect the other way counts as inactive or inconclusive. % is set by controls: 0 for no effect and ±100 for the full control effect; potency is the fitted concentration of half-maximal effect.

SMILES | ALOX12 inh | TDP1 cell noCPT | ELG1 DNA repair | Gal4-VP16 FLuc | RORg inh | TDP1 cell CPT
CCn1c(SCC(=O)Nc2ccc(F)cc2F)nnc1C(C)NC(=O)c1ccco1 (stereo not given) | 27.9% | nt | nt | nt | nt | nt
Cc1cn2c(=O)cc(COc3cccc(NC(=O)c4ccccc4Cl)c3)nc2s1 | 0.0% | 13µM* | nt | nt | nt | ?
CC(C)C[C@H]1CNC(=O)C(=O)N1C[C@@H]1CCCN1C[C@H](CC(C)C)N1C[C@H](Cc2ccccc2)N(CCc2ccccc2)C(=O)C1=O | -23.0% | ? | nt | nt | nt | ?
COc1cc(C(CCN2CCCCC2)c2c(OC)cc(OC)c3c(C)cc(=O)oc23)cc(OC)c1OC (stereo not given) | -1.7% | 10.3µM* | ? | -1.0% | -11.3% | 10.3µM*
COc1ccc(CNS(=O)(=O)NCc2ccc(C)cc2)cc1OC | -1.5% | 16.4µM* | 20.6µM* | ? | 1.8% | ?
O=C1C=C(C#Cc2ccc(Oc3ccccc3)cc2)C[C@@H](c2ccc(F)cc2)C1 | 0.0% | 11.6µM* | nt | nt | nt | 16.4µM*
Cc1ccc(C(=O)NC2Cc3ccccc3C2)cc1 | -32.9% | nt | nt | nt | nt | nt
CCNC(=O)COC(=O)C1C(C(=O)OCC)=C(C)NC(C)=C1C(=O)OCC | 0.0% | 0.1% | -7.1% | -2.2% | 3.6% | 0.5%
CCOc1ccc(C(=O)Nc2ccc(NC(=O)c3cccs3)cc2)cc1[N+](=O)[O-] | -8.8% | -2.3% | ? | ? | 14.1µM* | -0.3%
O=C(c1cnn2c(C(F)(F)F)cc(-c3ccccc3)nc12)N1CCCCC1c1cccnc1 (stereo not given) | 0.0% | ? | ? | -3.6%[10 µM] | 12.4% | ?
Cc1sc(NC(=O)c2ccccc2F)c(CN2CCCCC2C)c1C (stereo not given) | ? | 11.6µM* | ? | 10.5% | -24.4% | 18.4µM*
COc1ccccc1N1CCN([C@@H]2[C@H](O)[C@H](CO)O[C@@H]2CNC(C)C)CC1 | 20µM* | nt | nt | nt | nt | nt
O=C(O)C1CCN(C(=O)Cn2ccc3c(Cl)cccc32)CC1 | -25.9% | nt | nt | nt | nt | nt
CC(=O)[C@@]1(O)C(C)CC2C3C=C(C)C4=Cc5c(cnn5-c5ccccc5)C[C@]4(C)C3C(O)C[C@@]21C (stereo not given in full) | -73.5% | 5.17µM* | ? | -26.3% | -17.4% | 4.61µM*
COc1ccc(/C=N/NC(=O)c2ccco2)cc1Cn1nc(C)c([N+](=O)[O-])c1C | -7.2% | 18.4µM* | -2.5% | -21.2% | -0.8% | ?
O=C(CN1C(=O)c2cccnc2Sc2ccccc21)Nc1cc(F)ccc1F | 1.0% | ? | nt | nt | nt | ?
COc1ccc2c(c1)c(CN1CCCC(c3[nH]ccc3C(N)=O)C1)cn2C (stereo not given) | 1.7% | nt | nt | nt | nt | nt
CCOc1ccccc1/C=N/Nc1ccnc(=O)[nH]1 | ? | 2.91µM* | 25.3% | 3.3% | -30.1% | 5.17µM*
CN(CC(=O)Nc1ccccc1Cl)CC(=O)Nc1ccccc1[N+](=O)[O-] | 0.2% | 20.6µM* | ? | -16.2% | 10.6% | ?
Cc1ccc(-c2csc(N)c2C#N)c(C)c1 | 22.4µM* | nt | nt | nt | nt | nt
CC1=C(C(=O)N(C)C)CC(CC(=O)NCc2cccc3ccccc23)C(=O)N1CCC1=CCCCC1 (stereo not given) | 8.1% | ? | nt | nt | nt | ?
CCOc1ccc(C(=O)N2CCC(c3nc(-c4ccc(S(=O)(=O)N5CCCC5)cc4)no3)CC2)cc1 | -20.8% | 23.1µM* | nt | nt | nt | 20.6µM*
COc1ccc2nc(Nc3ncc4c(n3)CC(C)CC4=O)nc(C)c2c1 (stereo not given) | -31.1% | nt | nt | nt | nt | nt
CCCCN(C)S(=O)(=O)c1ccc(C(=O)Nc2nnc(-c3cccs3)o2)cc1 | nt | nt | -18.2% | 0.891µM* | 0.316µM* | nt
O=C(CCCSc1nc2ccccc2[nH]1)NCc1ccccc1Cl | -28.2% | ? | -0.9% | 2.0% | ? | -13.7%
SMILES | ALOX12 inh | TDP1 cell noCPT | ELG1 DNA repair | Gal4-VP16 FLuc | RORg inh | TDP1 cell CPT
CC(=O)Nc1scc(-c2ccccc2)[n+]1-c1ccc(C)cc1 | -22.5% | 13µM* | -24.1% | -19.8% | -18.5% | 14.6µM*
COc1ccc(-c2sc(Nc3ccccc3)n[n+]2-c2ccc(F)cc2)c(C)c1C | ? | 10.3µM* | ? | -0.3% | ? | 7.31µM*
CC(C)(C)C(=O)Nc1ccc(-c2nc3ccccc3s2)cc1 | 0.7% | ? | nt | nt | nt | ?
CCN1c2cc(C(=O)N3CCN(c4ccc(C)cc4)CC3)ccc2C(=O)N2CCCCC21 (stereo not given) | 31.1% | nt | nt | nt | nt | nt
COC(=O)N1CCC2(CCCN(C(c3ccccc3)c3ccccc3)C2)CC1 | -10.6%[57.4 µM] | -24.9% | nt | -12.1% | 17.7% | 12.9%
O=C(CSc1nc(-c2ccccc2)cc(=O)[nH]1)Nc1ccc(Cl)c(Cl)c1 | -2.4% | nt | nt | nt | nt | nt
CC1Cc2nc(SCC(=O)c3ccccc3)n(Cc3ccccc3)c(=O)c2S1 (stereo not given) | 1.0%[57.4 µM] | 10.3µM* | 5.3% | -17.5% | 55.7% | 10.3µM*
O=C(CNC(=O)c1ccccc1Br)N/N=C/c1cc(Br)ccc1O | 1.8% | 5.8µM* | ? | 5.01µM* | 2.24µM* | 8.2µM*
Cc1cnc(CCNC(=O)Nc2ccc3c(c2)OCCO3)n1C1CCC1 | 95.1% | nt | nt | nt | nt | nt
O=[N+]([O-])c1ccc(/C=N/Nc2cc(Cl)nc(-c3ccccc3)n2)cc1 | 250.9% | ? | 10.6% | -7.3% | 11.4% | ?
O=C1OCC2(CCN(Cc3ccc4c(c3)CCO4)C2)N1Cc1ccccc1 (stereo not given) | 56.2µM* | nt | nt | nt | nt | nt
O=C(Nc1ccc(F)c(Cl)c1)c1cc(S(=O)(=O)N2CCc3ccccc3C2)ccc1F | -5.8% | ? | nt | nt | nt | ?
COc1cccc(-n2cc(C(=O)NCc3ccccc3OC)c3ccccc3c2=O)c1 | -7.0% | ? | nt | nt | nt | ?
CC(C)Cn1c(N)c(C(=O)COC(=O)Cc2cccs2)c(=O)n(C)c1=O | -58.8% | 23.1µM* | -8.8% | ? | ? | 18.4µM*
COc1ccc(-c2cccc(C3CC=CC4C3C(=O)N(Cc3ccccc3)C4c3ccc(C(F)(F)F)cc3)c2)cc1 (stereo not given) | 0.5% | 14.6µM* | ? | -5.4% | -2.9% | ?
Clc1cccc(/C=N/N=C/c2cccc(Cl)c2)c1 | 9.3% | nt | nt | nt | nt | nt
C=CCSC1=N/C(=C\c2sccc2C)C(=O)S1 | 0.0% | -0.1% | -1.8% | ? | 13.8% | 1.1%
COc1ccccc1-c1nnc([C@H]2CCN(C(=O)c3ccccc3)C2)o1 | 15.6%[176 µM] | nt | nt | nt | nt | nt
Cc1nc2ncnn2c(N2CCN(C(c3ccccc3)c3ccccc3)CC2)c1C | -13.7% | 13µM* | nt | 21.2% | ? | 20.6µM*
